Activity calls are given as the source filed them. Unless noted, the rule behind the calls is not given here.
Columns and labels:
[1] = compounds binding Alexa647 anti-His antibody – biochemical, small-molecule microarray, 635 nm fluorescence, artefact control for SMM control protein annotation, primary screen (AID 1128); details: higher = more signal;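 note: score merges feature fluorescence with signal-to-noise for each printed compound spot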
[2] = tested on: Human papillomavirus type 1a E7 protein (residues 1-88); experiment: HPV1a E7 small-molecule binders, primary screen, biochemical, small-molecule microarray, residues 1-88, 635 nm (AID 1129); details: small-molecule microarray binding, fluorescence 635 nm; higher = more signal
[3] = target: Focal adhesion kinase 1 (Homo sapiens) (UniProt Q05397); experiment: PTK2 protein binding on printed compound slides – biochemical, small-molecule microarray, 635/667 nm fluorescence, BSA, DTT, primary screen (AID 1130); details: 635 nm fluorescence, higher = more signal;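 note: composite of spot emission at 667 nm and signal to noise over triplicate slides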
Chain of Focal adhesion kinase 1 (Homo sapiens) (Q05397 whole entry, looked up): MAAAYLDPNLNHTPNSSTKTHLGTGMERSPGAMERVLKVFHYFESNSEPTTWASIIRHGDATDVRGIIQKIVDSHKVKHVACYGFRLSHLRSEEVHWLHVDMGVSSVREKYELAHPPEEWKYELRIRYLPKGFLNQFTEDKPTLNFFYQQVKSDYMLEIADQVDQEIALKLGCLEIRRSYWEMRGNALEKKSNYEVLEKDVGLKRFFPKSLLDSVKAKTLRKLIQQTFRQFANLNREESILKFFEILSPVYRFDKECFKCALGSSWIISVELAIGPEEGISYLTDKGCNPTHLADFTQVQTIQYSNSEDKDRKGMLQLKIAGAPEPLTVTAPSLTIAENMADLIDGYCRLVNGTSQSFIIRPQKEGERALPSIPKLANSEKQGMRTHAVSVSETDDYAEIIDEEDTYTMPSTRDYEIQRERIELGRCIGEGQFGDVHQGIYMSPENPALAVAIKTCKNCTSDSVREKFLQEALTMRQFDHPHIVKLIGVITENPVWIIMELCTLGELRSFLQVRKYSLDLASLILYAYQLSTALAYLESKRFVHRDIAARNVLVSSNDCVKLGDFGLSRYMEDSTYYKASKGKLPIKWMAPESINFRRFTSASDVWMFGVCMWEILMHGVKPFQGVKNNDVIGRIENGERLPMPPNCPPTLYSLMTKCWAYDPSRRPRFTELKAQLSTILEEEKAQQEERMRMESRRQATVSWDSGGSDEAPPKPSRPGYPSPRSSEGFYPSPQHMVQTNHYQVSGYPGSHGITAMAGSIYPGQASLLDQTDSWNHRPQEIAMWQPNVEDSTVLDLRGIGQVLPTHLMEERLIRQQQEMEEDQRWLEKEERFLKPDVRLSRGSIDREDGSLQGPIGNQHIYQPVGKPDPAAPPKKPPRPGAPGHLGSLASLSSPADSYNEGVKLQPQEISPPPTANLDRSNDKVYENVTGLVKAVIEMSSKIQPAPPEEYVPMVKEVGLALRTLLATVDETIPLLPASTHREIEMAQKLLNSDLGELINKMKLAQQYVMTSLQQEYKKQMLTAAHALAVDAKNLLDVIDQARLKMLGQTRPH

[4] = tested on: Fibrinogen (Alexa647-labelled); experiment: Alexa647-fibrinogen binding to printed small molecules – biochemical, small-molecule microarray, 635/667 nm fluorescence, artefact control for SMM control-protein annotation, profiling panel (AID 1131); details: fibrinogen-A647 binding fluorescence, higher = more signal;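 note: z-score merges 667 nm fluorescence with per-spot signal-to-noise over triplicate slides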
[5] = target: Follistatin (Homo sapiens) (UniProt P19883); experiment: FST protein binding to printed compounds – biochemical, small-molecule microarray, 635/667 nm fluorescence, primary screen (AID 1132); details: 635 nm fluorescence, higher = more signal
Chain of Follistatin (Homo sapiens) (P19883 whole entry, looked up): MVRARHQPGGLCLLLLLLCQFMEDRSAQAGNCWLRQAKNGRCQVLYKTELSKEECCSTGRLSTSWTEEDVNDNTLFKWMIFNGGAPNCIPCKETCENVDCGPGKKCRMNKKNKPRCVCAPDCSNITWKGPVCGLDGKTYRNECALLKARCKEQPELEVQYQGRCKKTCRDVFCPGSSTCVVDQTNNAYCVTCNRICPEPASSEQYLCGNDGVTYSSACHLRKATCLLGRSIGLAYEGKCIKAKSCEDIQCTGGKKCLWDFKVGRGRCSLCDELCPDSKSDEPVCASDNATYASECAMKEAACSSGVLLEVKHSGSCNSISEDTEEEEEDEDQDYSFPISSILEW

[6] = target: Fibroblast growth factor 2 (Homo sapiens) (UniProt P09038); experiment: basic fibroblast growth factor binding to printed compounds – biochemical, small-molecule microarray, 635/667 nm fluorescence, primary screen (AID 1133); details: FGF2, fluorescence 635/667, higher = more signal
Chain of Fibroblast growth factor 2 (Homo sapiens) (P09038 whole entry, looked up): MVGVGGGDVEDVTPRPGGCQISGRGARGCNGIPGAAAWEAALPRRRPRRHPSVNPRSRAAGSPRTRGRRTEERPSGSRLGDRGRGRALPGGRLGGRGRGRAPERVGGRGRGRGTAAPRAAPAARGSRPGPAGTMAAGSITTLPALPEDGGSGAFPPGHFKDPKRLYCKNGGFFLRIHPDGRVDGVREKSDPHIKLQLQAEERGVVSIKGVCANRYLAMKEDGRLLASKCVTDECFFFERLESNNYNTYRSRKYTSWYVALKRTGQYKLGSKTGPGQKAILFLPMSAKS

[7] = JC-1 mitochondrial potential readout, lung cancer cells – cell-based, A549, JC-1 fluorescence, basal, 24 h, 100 nL, profiling panel (AID 1138); details: higher = more signal;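 note: A549 lung adenocarcinoma cells under basal conditions with no added stimulus; test concentration not given here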
Lefty1 = Lefty1 protein binding to printed compounds – biochemical, small-molecule microarray, 635/667 nm fluorescence, primary screen (AID 1139); details: fluorescence 635/667, higher = more signal
[8] = tested on: wheat germ agglutinin (Triticum aestivum), Alexa647-labelled; experiment: Alexa647-WGA lectin binding to printed small molecules – biochemical, small-molecule microarray, 635/667 nm fluorescence, artefact control for SMM control-protein annotation, profiling panel (AID 1140); details: WGA-A647 binding, 635 nm fluorescence, higher = more signal;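 note: score merges 667 nm feature emission with signal to noise over triplicate slides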
[9] = target: Luciferin 4-monooxygenase (Photinus pyralis) (UniProt P08659); experiment: inhibition of purified Photinus pyralis luciferase – biochemical, luminescence, purified enzyme, 2006 set, primary screen (AID 1141); details: purified firefly luciferase, SteadyGlo luminescence, 30 min; higher = more signal, called active from +8 up or from −8 down;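 note: cell-free assay with purified firefly luciferase at 100 ng per well in PBS; test concentration not given here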
Chain of Luciferin 4-monooxygenase (Photinus pyralis) (P08659 whole entry, looked up): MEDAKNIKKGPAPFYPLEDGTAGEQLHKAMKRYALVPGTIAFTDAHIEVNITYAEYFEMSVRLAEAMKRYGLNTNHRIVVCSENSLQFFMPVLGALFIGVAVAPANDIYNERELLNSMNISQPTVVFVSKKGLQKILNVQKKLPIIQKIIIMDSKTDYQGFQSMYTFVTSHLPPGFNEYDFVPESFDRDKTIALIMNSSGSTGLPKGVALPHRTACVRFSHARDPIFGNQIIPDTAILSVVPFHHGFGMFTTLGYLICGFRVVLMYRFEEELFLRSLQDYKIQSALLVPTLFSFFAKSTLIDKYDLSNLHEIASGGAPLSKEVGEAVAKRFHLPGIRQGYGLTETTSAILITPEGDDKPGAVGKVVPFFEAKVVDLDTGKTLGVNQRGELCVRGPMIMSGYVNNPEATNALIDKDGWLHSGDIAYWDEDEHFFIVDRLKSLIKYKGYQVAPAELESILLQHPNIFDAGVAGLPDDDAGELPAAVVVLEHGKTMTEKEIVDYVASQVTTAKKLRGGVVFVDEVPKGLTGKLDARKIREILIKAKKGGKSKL

[10] = tested on: Wnt5a (protein binding on small-molecule microarray); experiment: small molecules binding Wnt5a protein – biophysical, small-molecule microarray, 635/667 nm fluorescence, primary screen (AID 1142); details: 635 nm fluorescence, higher = more signal;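 note: fluorescence read at 667 nm with signal to noise per printed feature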
[11] = ATP-based viability of Huh7 replicon cells – cell-based, CellTiter-Glo luminescence, basal, 48 h, cytotoxicity control for HCV replication inhibitor project, primary screen (AID 1143); details: higher = more signal, called active from +8 up or from −8 down;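 note: Huh7 hepatoma cells carrying a hepatitis C replication reporter with no stimulus; test concentration not given here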
[12] = Pseudomonas biofilm growth suppression – PAO1 strain, BacTiter-Glo luminescence, LB-PBS, primary screen (AID 1144); details: P. aeruginosa PAO1 biofilm, 12 h, higher = more signal
[13] = basal CRE-LacZ reporter activity in PC12 – cell-based, unstimulated, primary screen (AID 1145); details: no forskolin, luminescence, 4.5 h, higher = more signal, called active from +8 up or from −8 down
[14] = forskolin-driven CRE-LacZ activity in PC12 – cell-based, CRE-LacZ reporter, forskolin-stimulated, primary screen (AID 1146); details: luminescence, 4.5 h, higher = more signal, called active from +8 up or from −8 down;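 note: PC12 cells with 6xCRE LacZ reporter stimulated by forskolin 10 µM; beta-galactosidase reporter signal reflecting CREB driven transcription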
[15] = target: Streptavidin (Streptomyces avidinii) (UniProt P22629); experiment: compounds binding control protein streptavidin – biophysical, small-molecule microarray, 635/667 nm fluorescence, artefact control for SMM compound annotation, primary screen (AID 1147); details: higher = more signal;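 note: signal reflects streptavidin binding to arrayed compounds as a control protein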
Chain of Streptavidin (Streptomyces avidinii) (P22629 whole entry, looked up): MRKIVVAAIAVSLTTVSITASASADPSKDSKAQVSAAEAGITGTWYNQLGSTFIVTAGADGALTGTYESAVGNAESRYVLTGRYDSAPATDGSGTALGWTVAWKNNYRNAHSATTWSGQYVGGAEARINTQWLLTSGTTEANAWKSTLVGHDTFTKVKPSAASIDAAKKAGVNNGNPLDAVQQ

[16] = probe aInhba binding on compound microarray – biochemical, small-molecule microarray, 635/667 nm fluorescence, primary screen (AID 1148); details: higher = more signal;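 note: score merges 667nm spot fluorescence with signal-to-noise for antibody binding to printed compounds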
Torsin-1A (Homo sapiens) [17] = target: Torsin-1A (Homo sapiens) (UniProt O14656); experiment: TOR1A wild-type binding on microarray – cell lysate, small-molecule microarray, lysate, 635/667 nm, primary screen (AID 1149); details: COS7 hTOR1A-WT lysate, 635 nm fluorescence, higher = more signal
Chain of Torsin-1A (Homo sapiens) (O14656 whole entry, looked up): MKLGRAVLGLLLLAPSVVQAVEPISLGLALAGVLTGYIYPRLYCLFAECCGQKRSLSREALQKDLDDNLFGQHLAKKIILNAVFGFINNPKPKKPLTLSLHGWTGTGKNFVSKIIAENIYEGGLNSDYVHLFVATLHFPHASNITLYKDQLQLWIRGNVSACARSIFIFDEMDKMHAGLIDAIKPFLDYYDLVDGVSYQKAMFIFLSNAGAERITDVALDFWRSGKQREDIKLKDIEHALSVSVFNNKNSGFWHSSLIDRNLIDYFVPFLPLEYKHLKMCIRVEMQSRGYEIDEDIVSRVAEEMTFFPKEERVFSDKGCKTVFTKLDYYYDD

Torsin-1A (Homo sapiens) [18] = target: Torsin-1A (Homo sapiens) (UniProt O14656); experiment: torsin A mutant lysate binding on microarrays – cell lysate, small-molecule microarray, COS7 lysate, 635/667 nm fluorescence, primary screen (AID 1150); details: COS7 hTOR1A mutant lysate, 635 nm fluorescence, higher = more signal;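 note: score pools 667 nm emission and signal to noise measuring lysate protein binding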
[19] = tested on: Sonic hedgehog protein (Shh); experiment: Sonic hedgehog microarray binding compounds – biochemical, small-molecule microarray, 635/667 nm fluorescence, primary screen (AID 1151); details: 635 nm fluorescence, higher = more signal;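 note: Shh protein binding to compounds spotted on small-molecule microarray slides; score combines spot fluorescence intensity with signal-to-noise across triplicate slides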

Structure (SMILES) | composite z-score [1] | composite z-score [2] | composite z-score [3] | composite z-score [4] | composite z-score [5] | composite z-score [6] | z-score [7] | composite z-score (Lefty1) | composite z-score [8] | z-score [9] | composite z-score [10] | z-score [11] | z-score [12] | z-score [13] | z-score [14] | composite z-score [15] | composite z-score [16] | composite z-score (Torsin-1A (Homo sapiens) [17]) | composite z-score (Torsin-1A (Homo sapiens) [18]) | composite z-score [19]
C[C@]12C(=O)N(CCCO)[C@@H]3C(=O)N(c4ccc(Cl)cc4)CC=CC31O[C@@H]1/C=C\CCCOC(=O)C12 (stereo not given in full) | 2.25 | -0.549 | 0.438 | -2.51 | -0.804 | -1.72 | 0.202 | -0.68 | 1.13 | -0.299 (inactive) | -0.408 | 0.231 (inactive) | 0.993 (inactive) | -0.212 (inactive) | -0.221 (inactive) | -1.19 | -0.218 | -1.88 | -1.13 | 0.399
O=C1C2C=CC(C(O)c3ccccn3)N(Nc3ccccc3)C2C(=O)N1c1ccccc1 (stereo not given) | 0.0213 | 0.0731 | 0.478 | 0.339 | 0.0784 | -0.424 | 0.327 | 0.144 | 1.14 | -1.08 (inactive) | -0.234 | 0.915 (inactive) | -0.574 (inactive) | 1.02 (inactive) | 0.497 (inactive) | -0.065 | 0.0013 | -0.265 | -0.382 | -0.367
O=C(CS)NCCCCCNC(=O)[C@@H]1C[C@@H]2C(=O)N3CCC[C@H]3C(=O)N2[C@@H]1c1ccc(O)cc1 | 3.22 | 1.12 | 0.0999 | -0.174 | 1.26 | 1.34 | 0.605 | -0.0581 | -0.339 | -1.59 (inactive) | 0.257 | -0.237 (inactive) | -0.78 (inactive) | -0.13 (inactive) | -0.862 (inactive) | -0.23 | -0.0313 | 0.99 | 1.24 | 0.837
CC(C)(C)OC(=O)CC[C@]1(C(=O)N2CCCCC2)N=C(c2ccc(OCCCO)cc2)O[C@H]1c1ccccc1CN=[N+]=[N-] | 3.05 | 1.21 | 0.72 | 0.978 | 1.4 | 1.42 | 2.94 | 0.675 | 1.09 | -3.56 (inactive) | 1.13 | -3.42 (inactive) | -0.596 (inactive) | 0.927 (inactive) | -0.707 (inactive) | 0.835 | 0.927 | 0.635 | 1.17 | 0.251
COC(=O)[C@@]1(Cc2ccccc2)[C@H]2c3cc(C(=O)N4CCCC4)n(Cc4ccccc4)c3C[C@H]2CN1C(=O)c1ccccc1 | 0.673 | 1.24 | 0.756 | 0.524 | 0.841 | -0.407 | 0.339 | 0.272 | 0.893 | 0.886 (inactive) | 0.651 | -3.2 (inactive) | -0.402 (inactive) | 1.74 (inactive) | -0.0064 (inactive) | 0.589 | 0.53 | -0.112 | -0.0741 | -0.606
